These results are taken from PubChem BioAssay (NCATS).

Assay [1] can be described thus: qHTS Assay for Lipid Storage Modulators (AID 1519; calls by dose curve; on activity change, negative = inhibition: on the % scale 0 is the no-effect control and ±100 the full control effect). Particulars: Drosophila S3 cells, BODIPY lipid droplet/cell ratio, laser cytometry, cells loaded with oleic acid; for activity change, negative = inhibition: at 57.5 µM (top of the series). The essentials:
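Cells seeded at 5,000 per well were treated with compounds over a concentration series and loaded with oleic acid (400 uM, as added). Lipid droplet fluorescence (488 nm excitation, 500-530 nm channel) was read by laser-scanning cytometry and normalized to 20 uM Triacsin C.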

Assay [2] addresses DNA dC->dU-editing enzyme APOBEC-3G (Homo sapiens) (UniProt Q9HC16). The assay can be described thus: qHTS for inhibitors of Vif-A3G interactions: Validation (AID 588379). Further: 0% is about no effect. The essentials: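 Yellow fluorescence (Ex 488, Em 500-530) of Vif-coexpressing HeLa A3G-eYFP cells, scanned by Acumen cytometer, reports blocked A3G degradation. Cells plated at 700/well overnight at 37 deg C before compound addition, then a further overnight compound incubation at 37 deg C.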
Background: In qHTS, concentration-response curves come from the screen itself.

Assay [3] addresses Cytochrome P450 3A4 (Homo sapiens) (UniProt P08684). In words: qHTS Assay for Inhibitors and Substrates of Cytochrome P450 3A4 (AID 884). Further: nearly all actives have a fitted effect of over 50% in size. Further: potency means the concentration at half of the fitted maximal effect. On activity change, negative = inhibition: on the % scale 0 is the no-effect control and ±100 the full control effect. The essentials: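 Luminescent readout of luciferin produced by CYP3A4 (20 nM) dealkylation of Luciferin-PPXE, 25 uM (its KM). NADPH-driven reaction ran 60 min at RT after 10 min compound preincubation; data scaled to 57 uM ketoconazole as 100% inhibition.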

The nature of assay [4]: Confirmation and Secondary Assay for Modulators of Hemoglobin Beta Chain Splicing at IVS2 654 locus (AID 910).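 Further: HeLa cells stably carrying EGFP split by mutant beta-globin IVS2-654 intron; per-well total GFP intensity by laser scanning cytometry after 2-day treatment; % of control where 0% means no effect.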 The essentials: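 Readout: per-well total peak green fluorescence (488 nm ex, 500–520 nm em) from objects 5–250 µm, reflecting correct splicing of an EGFP-654 reporter. Compounds were applied for 2 days at 37 °C to overnight-plated HeLa EGFP-654 cells; controls were DMSO and 500 nM IVS2-654 PNA.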

The nature of assay [5]: Confirmation and Secondary Assay for Modulators of Hemoglobin Beta Chain Splicing at IVS2 705 locus (AID 930).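 Further: HeLa cells stably expressing the EGFP-705 splicing reporter; % of control where 0% means no effect.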 The method in brief: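 Assay measures total GFP intensity per well in HeLa EGFP-705 cells after 2 days with compound; mis-splicing normally truncates EGFP, so fluorescence indicates corrected splicing.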
The target of assay [6] is Ubiquitin carboxyl-terminal hydrolase 1 (Homo sapiens) (UniProt O94782). In words: Inhibitors of USP1/UAF1: Pilot qHTS (AID 504865).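 Further: rhodamine fluorescence freed from ubiquitin-rhodamine substrate followed over time; top concentration of the series differs between compounds; on the % scale 0 is the no-effect control and ±100 the full control effect; nearly all actives have a fitted effect of over 35% in size.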 The method in brief: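 USP1/UAF1 complex at 1 nM preincubated 15 min at room temperature with compound, then Ub-Rho substrate added at 150 nM final. Fluorescence (480/540 nm) read kinetically in 50 mM HEPES pH 7.8, 0.5 mM EDTA, 1 mM TCEP, 0.1 mg/ml BSA, 0.01% Tween-20.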
Sequence of Ubiquitin carboxyl-terminal hydrolase 1 (Homo sapiens) (O94782 whole entry, looked up): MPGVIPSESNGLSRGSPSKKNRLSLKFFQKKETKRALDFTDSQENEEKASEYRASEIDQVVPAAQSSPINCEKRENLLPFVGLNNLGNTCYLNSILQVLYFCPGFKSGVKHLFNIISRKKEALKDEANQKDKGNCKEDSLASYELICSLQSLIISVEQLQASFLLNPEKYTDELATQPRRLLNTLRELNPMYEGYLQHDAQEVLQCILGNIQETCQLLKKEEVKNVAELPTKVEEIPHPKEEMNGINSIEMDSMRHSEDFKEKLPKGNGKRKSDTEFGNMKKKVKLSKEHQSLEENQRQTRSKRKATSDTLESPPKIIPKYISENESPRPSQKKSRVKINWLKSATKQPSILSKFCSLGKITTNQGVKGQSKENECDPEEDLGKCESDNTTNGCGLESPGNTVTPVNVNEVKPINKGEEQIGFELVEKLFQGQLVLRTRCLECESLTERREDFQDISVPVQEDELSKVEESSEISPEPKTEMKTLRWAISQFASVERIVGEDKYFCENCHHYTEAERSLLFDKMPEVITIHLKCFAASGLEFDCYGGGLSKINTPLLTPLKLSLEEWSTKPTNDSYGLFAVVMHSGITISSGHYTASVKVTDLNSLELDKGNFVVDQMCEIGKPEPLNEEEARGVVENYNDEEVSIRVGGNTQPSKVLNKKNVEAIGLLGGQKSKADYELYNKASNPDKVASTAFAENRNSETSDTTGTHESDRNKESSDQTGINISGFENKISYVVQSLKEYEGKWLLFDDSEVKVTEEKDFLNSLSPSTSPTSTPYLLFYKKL

In assay [7] the target is Cytochrome P450 3A4 (Homo sapiens) (UniProt P08684). In words: qHTS Assay for Activators of Cytochrome P450 3A4 (AID 885). Further: nearly all actives have a fitted effect of over 65% in size. The method in brief:
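Luminescent readout of luciferin formed from 25 uM Luciferin-PPXE (KM level) by 20 nM CYP3A4 in 200 mM KPO4, with 60 min NADPH-driven reaction at room temperature after 10 min compound exposure. Ketoconazole (57 uM) defined 100% inhibition.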

Setting [8] is: measured here: cell count channel max response.
Setting [9] is: measured here: lipid channel max response.

Molecules are shown by their SMILES. Inconclusive results are not listed. Calls of active or inactive are those of the source. Unless noted, the call rests on the fitted dose curve; in most records, active means well fitted curve in the direction sought with a large enough effect; inconclusive means small, poorly fitted or top-dose-only effect, or another doubt; inactive means no such curve, though single readings can be large; an effect the other way counts as inactive or inconclusive.

Sequence of DNA dC->dU-editing enzyme APOBEC-3G (Homo sapiens) (Q9HC16 whole entry, looked up): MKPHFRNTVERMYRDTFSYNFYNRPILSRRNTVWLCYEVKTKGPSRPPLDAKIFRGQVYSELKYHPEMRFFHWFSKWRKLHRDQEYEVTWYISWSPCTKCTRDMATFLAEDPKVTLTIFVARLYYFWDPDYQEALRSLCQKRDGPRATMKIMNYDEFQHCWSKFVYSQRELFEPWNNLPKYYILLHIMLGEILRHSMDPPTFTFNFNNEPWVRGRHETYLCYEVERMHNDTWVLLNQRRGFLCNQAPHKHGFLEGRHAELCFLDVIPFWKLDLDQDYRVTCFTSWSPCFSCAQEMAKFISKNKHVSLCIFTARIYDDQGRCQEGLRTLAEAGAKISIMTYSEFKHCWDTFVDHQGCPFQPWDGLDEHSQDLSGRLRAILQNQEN
Sequence of Cytochrome P450 3A4 (Homo sapiens) (P08684 whole entry, looked up): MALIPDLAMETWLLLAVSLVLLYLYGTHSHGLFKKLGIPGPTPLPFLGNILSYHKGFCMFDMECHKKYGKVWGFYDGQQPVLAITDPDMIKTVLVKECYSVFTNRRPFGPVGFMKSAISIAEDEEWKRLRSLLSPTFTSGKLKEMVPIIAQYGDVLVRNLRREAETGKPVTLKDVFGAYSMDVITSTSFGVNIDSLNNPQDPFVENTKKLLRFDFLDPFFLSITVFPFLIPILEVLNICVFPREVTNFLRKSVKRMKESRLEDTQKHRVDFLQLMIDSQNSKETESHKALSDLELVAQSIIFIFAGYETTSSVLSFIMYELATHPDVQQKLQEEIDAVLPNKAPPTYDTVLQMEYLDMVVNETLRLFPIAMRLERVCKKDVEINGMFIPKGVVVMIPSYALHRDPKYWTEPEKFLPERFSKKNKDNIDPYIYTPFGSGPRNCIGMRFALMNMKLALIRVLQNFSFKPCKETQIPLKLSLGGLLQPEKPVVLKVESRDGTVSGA

Regarding `CC1OC(OCC2OC(Oc3c(-c4ccc(O)c(O)c4)oc4cc(O)cc(O)c4c3=O)C(O)C(O)C2O)C(O)C(O)C1O` (stereo not drawn), the activity change, negative = inhibition in assay [1] is -1.77% (inactive). Also, the max response in assay [1] (setting [8]) is -20.3%; in assay [1] (setting [9]), -20.8%. For the same compound, in assay [2], the compound was called inactive.

For the compound `O=C(/C=C/c1ccc(O)c(O)c1)O[C@@H]1C[C@@](O)(C(=O)O)C[C@H](O)[C@@H]1O`, the Potency entry in assay [3] is “inactive”. The activity change, negative = inhibition in assay [1] is -7.73% (inactive). The results for the max response in assay [1] (setting [8]) and in assay [1] (setting [9]) were 3.01% and -5.95%, respectively. For the same compound, the compound was called inactive in assay [2].

Regarding `O=c1c2ccccc2oc2cc(O)c(C3COCC(CO)C(O)C(O)C3O)c(O)c12` (stereo not drawn), the activity change, negative = inhibition in assay [1] was 16.5% (inactive). Also, the values for the max response in assay [1] (setting [8]) and in assay [1] (setting [9]) were 22.8% and 36.9%, respectively. In assay [2], the compound was classed as inactive.

For `COc1ccc(C(=O)c2ccccc2)c(O)c1O`, the Potency result in assay [4], in assay [5] and in assay [6] was “inactive” in each case. Besides, the activity change, negative = inhibition in assay [1] was 1.94% (inactive). The max response in assay [1] (setting [8]) is -24.4%; in assay [1] (setting [9]), -18%.

In the case of `C=C1CC[C@@H]2O[C@@]2(C)CC[C@H]2[C@H]1CC2(C)C`, the Potency result in assay [7] was “inactive”. Besides, in assay [1], the activity change, negative = inhibition was 1.31% (inactive). In addition, the max response in assay [1] (setting [8]) was found to be 22.2%; in assay [1] (setting [9]), 21.2%. Further, in assay [2], the result was inactive.

`C[C@@H]1C(=O)O[C@H]2[C@@H](O)[C@@]34[C@H]5CC(C(C)(C)C)[C@]36[C@@H](OC(=O)[C@@H]6O)O[C@@]4(C(=O)O5)[C@@]12O` (stereo partly drawn): the activity change, negative = inhibition in assay [1] is 7.16% (inactive). In addition, the max response in assay [1] (setting [8]) is -2.81%; in assay [1] (setting [9]) it was 2.02%. The compound was called inactive in assay [2].

On to `CC(=O)OC1C[C@]2(C)C(C(C)=O)CCC2C2CCC3=CC(=O)CC[C@@]3(C)C12` (stereo partly drawn), for which the Potency result in assay [4], in assay [5] and in assay [6] was “inactive” throughout. Also, in assay [1], the activity change, negative = inhibition is 9.05% (inactive). Further, the max response amounted to 25.2% in assay [1] (setting [8]) and 39.7% in assay [1] (setting [9]).

In the case of `CCC1OC(=O)C(C)[C@@H](O[C@H]2C[C@@](C)(OC)C(O)C(C)O2)C(C)[C@@H](O[C@@H]2OC(C)CC(N(C)C)C2O)[C@@](C)(O)CC(C)CN(C)C(C)C(O)[C@]1(C)O` (stereo partly drawn), the Potency result in assay [4], in assay [5] and in assay [6] was “inactive” each time. For the same compound, the activity change, negative = inhibition in assay [1] is 0.114% (inactive). For the same compound, the max response was found to be 12.3% in assay [1] (setting [8]) and 14.1% in assay [1] (setting [9]).

As to `COc1ccccc1-c1cc(=O)c2cccc(OC)c2o1`, in assay [3], the Potency was 20 µM (active). For the same compound, the Potency entry in assay [7], in assay [4] and in assay [5] was “inactive” throughout. Moreover, the activity change, negative = inhibition in assay [1] was 6.98% (inactive). In addition, the max response in assay [1] (setting [8]) was found to be 13.5%; in assay [1] (setting [9]), 23.2%.

With `CCC(C)C(=O)OC1C2CC3=C4CC(=O)OC(c5ccoc5)[C@]4(C)CCC3[C@@](C)(C2=O)C(CC(=O)OC)C1(C)C` (stereo partly drawn), in assay [3], the Potency is 6.31 µM (active). In addition, the Potency entry in assay [7], in assay [4] and in assay [5] was “inactive” in each case. Further, the activity change, negative = inhibition in assay [1] was -2.94% (inactive). For the same compound, the max response in assay [1] (setting [8]) is -4.4%; in assay [1] (setting [9]), -5.82%.

On to `CO[C@@]1(NC(=O)CSCC#N)C(=O)N2C(C(=O)O)=C(CSc3nnnn3C)CSC21` (stereo partly drawn), for which the Potency entry in assay [3], in assay [4] and in assay [5] was “inactive” each time. Moreover, the activity change, negative = inhibition in assay [1] was 5.21% (inactive). Besides, the max response in assay [1] (setting [8]) came out at 4.52%; in assay [1] (setting [9]), 12.5%.

On to `COc1ccc(/C=C/C(=O)c2ccc(O)cc2O)cc1`, for which the Potency in assay [3] was 2.51 µM (active). The Potency result in assay [7], in assay [4] and in assay [5] was “inactive” throughout. In addition, the activity change, negative = inhibition in assay [1] was 5.71% (inactive). In addition, the max response in assay [1] (setting [8]) worked out at 11.7%; in assay [1] (setting [9]), 19.5%.

Regarding `OCC1OC(n2cnc3c(Cl)ncnc32)C(O)C1O` (stereo not drawn), the Potency entry in assay [3], in assay [4] and in assay [5] was “inactive” each time. Also, the activity change, negative = inhibition in assay [1] is 1.41% (inactive). For the same compound, the results for the max response in assay [1] (setting [8]) and in assay [1] (setting [9]) were 10.1% and 10.3%, respectively.
